Measurements: publication PMC4336329 (PLoS ONE, 2015)
Out of some 310,000 compounds screened, about 14,000 (4.5%) showed an effect of 50% or more. Effects have a minus sign here. The sample as a whole holds a higher share of strong results than the screen did.

Target: human ether-à-go-go-related gene (hERG) potassium channel (human, UniProt Q12809)
Experiment: primary screen, population patch clamp on CHO cells stably expressing hERG; higher = less effect of the substance
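Also: peak tail current of the secondary pulse compared with the same well before compound.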

Sequence of human ether-à-go-go-related gene (hERG) potassium channel (Q12809 whole entry, looked up): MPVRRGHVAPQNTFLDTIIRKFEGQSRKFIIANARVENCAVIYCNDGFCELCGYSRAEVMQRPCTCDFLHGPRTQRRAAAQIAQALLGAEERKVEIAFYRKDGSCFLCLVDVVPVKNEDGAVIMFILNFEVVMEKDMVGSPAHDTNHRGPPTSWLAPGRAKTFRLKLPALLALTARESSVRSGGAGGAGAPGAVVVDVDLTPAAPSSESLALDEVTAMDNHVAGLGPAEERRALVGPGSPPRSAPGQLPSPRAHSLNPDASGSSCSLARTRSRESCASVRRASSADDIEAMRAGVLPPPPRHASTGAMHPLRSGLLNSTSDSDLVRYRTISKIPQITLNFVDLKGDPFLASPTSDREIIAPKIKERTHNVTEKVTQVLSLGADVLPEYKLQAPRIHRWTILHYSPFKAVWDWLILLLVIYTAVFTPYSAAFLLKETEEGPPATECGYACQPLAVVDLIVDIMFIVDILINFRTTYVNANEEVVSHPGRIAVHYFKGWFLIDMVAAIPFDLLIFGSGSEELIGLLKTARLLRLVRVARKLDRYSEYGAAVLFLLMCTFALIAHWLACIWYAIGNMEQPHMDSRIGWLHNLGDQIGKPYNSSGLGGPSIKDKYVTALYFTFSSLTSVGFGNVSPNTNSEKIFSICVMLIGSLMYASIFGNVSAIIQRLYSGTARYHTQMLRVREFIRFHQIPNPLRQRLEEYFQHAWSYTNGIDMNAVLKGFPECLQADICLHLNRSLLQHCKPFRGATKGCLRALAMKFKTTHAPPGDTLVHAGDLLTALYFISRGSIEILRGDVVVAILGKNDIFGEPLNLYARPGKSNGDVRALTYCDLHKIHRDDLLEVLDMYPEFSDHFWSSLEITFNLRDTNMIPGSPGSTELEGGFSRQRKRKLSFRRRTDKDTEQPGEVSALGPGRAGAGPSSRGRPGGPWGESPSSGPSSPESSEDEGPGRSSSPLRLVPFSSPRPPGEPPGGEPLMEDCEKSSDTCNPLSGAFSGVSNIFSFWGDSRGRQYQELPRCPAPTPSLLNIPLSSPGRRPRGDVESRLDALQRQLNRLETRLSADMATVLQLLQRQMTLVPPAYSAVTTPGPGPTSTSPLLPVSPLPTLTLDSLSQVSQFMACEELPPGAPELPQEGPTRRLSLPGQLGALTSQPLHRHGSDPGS

Row | SMILES | hERG current change (%, negative = inhibition) at 10uM [%]
1 | CCOC(=O)C1CCN(C/C=C/c2ccccc2[N+](=O)[O-])CC1 | -70.2
2 | CCN1CCN(C(=O)C2CCN(S(=O)(=O)c3ccc4c(c3)NC(=O)C(C)S4)CC2)CC1 (stereo not drawn) | 14.1
3 | Cc1ccc(-c2ccc(=O)n(CCC(=O)N3CCN(c4ccccc4)CC3)n2)cc1 | -49.1
4 | O=C(COC(=O)Cc1ccc(F)cc1)NC1CCCC1 | 4.84
5 | O=C1N(Cc2cccnc2)C[C@@H]2C[C@@H](c3ccc4nonc4c3)N3CCC[C@@]123 | -59.1
6 | CC(C)c1cccc(C(C)C)c1OC(=O)[C@H]1OC(C(C)(C)C)=C[C@@H]1c1ccccc1 | -6.97
7 | CCOC(=O)C1CCCN(C(=O)c2ccc(Cl)c(S(=O)(=O)N3CCCCC3)c2)C1 (stereo not drawn) | -13.8
8 | O=C(NCCc1ccccc1)C1CCC(Cn2c(=O)c3ccccc3n(Cc3cccnc3)c2=O)CC1 (stereo not drawn) | -37.3
9 | COCCOC(=O)c1c(C)n(C)c2ccc(OC(=O)c3ccco3)cc12 | -2.37
10 | CCCCOC(=O)c1ccc(NC(=S)N2CCN(c3ncc4c(=O)c(C(=O)O)cn(CC)c4n3)CC2)cc1 | 11.2
11 | O=S(=O)(c1cccs1)N1CCN(CC(O)COc2cccc(Br)c2)CC1 (stereo not drawn) | -61.1
12 | Cc1ccc(NC(=O)Nc2c(Cl)cccc2Cl)cn1 | 14
13 | COc1cc(CN2CCC(CO)(Cc3cccc(C(F)(F)F)c3)CC2)ccc1F | -68.7
14 | CC(=O)Nc1ccc(S(=O)(=O)N2CCN(c3ccccn3)CC2)cc1 | -3.36
15 | CCOc1ccc(CCNC(=O)c2ccc(S(=O)(=O)N3CCCC3)cc2)cc1OCC | -8.47
16 | CCC(C(=O)NC1CC1)n1nc(C)c2c(C)n(-c3ccccc3)nc2c1=O (stereo not drawn) | 8.02
17 | CCOc1ccc(C2N(c3ccc(OC)cc3)C(=O)C3CCCN32)cc1OC (stereo not drawn) | -3.49
18 | NC(=O)c1nn(-c2ccccc2)nc1N | 0.947
19 | COc1cccc(/C=N/NC(=O)c2nnn(-c3nonc3N)c2C(C)C)c1 | 11.4
20 | COc1ccc(NC(=O)CN2CCN(c3ccc(F)cc3)CC2)cc1 | -4.62
21 | CN(C)CCCNc1ccc(-c2nn(C)c(=O)c3ccccc23)cc1[N+](=O)[O-] | -16
22 | CC(C)n1cc(CN2CCCC(C(=O)Nc3cccc(-c4cc5ccccc5[nH]4)c3)C2)cn1 (stereo not drawn) | -46.3

Row | SMILES | hERG current change (%, negative = inhibition) at 10uM [%]
23 | Cc1[nH]nc(-c2ccc(OCc3cnn(-c4ccccc4)c3)cc2O)c1Oc1ccc(F)cc1 | 22.6
24 | CC(C)Cn1c(N)c(C(=O)COC(=O)c2ccc(O)cc2)c(=O)n(C)c1=O | -10.6
25 | O=C(CCCn1c(SCC(=O)NCC2CCCO2)nc2ccccc2c1=O)NCc1ccccc1 (stereo not drawn) | -29.6
26 | CCN(CC)CCNc1ccc(Cl)cc1[N+](=O)[O-].Cl | -61.6
27 | CCOc1ccc2nc(SCC(=O)N3CCN(C(=O)c4ccco4)CC3)sc2c1 | -66.2
28 | N#CCC(=O)Nc1ccc(C(=O)OCC(=O)c2ccc3c(c2)OCCO3)cc1 | 10.5
29 | COc1ccc(C(=O)CNc2ccccc2C#N)cc1 | 28.1
30 | Cc1ccc(NC(=O)/C(=C\c2ccccc2)NC(=O)/C=C/c2ccccc2)cc1 | -12.9
31 | COC(=O)c1cc2c(ccn2-c2ccc(F)cc2)n1CC(=O)OC(C)C | 27.3
32 | COc1ccccc1NC(=O)c1ccc(Br)o1 | -6.16
33 | Cc1ccc(-c2csnn2)cc1 | 6.13
34 | Cc1ccc(CN(C)CC(=O)NC(C)c2ccccc2)cc1 (stereo not drawn) | -16
35 | Cc1cccc(C)c1NC(=O)NCCCN1CCN(c2ccccc2)CC1 | -41.1
36 | CC(C)N1CCC(=NNC(=O)c2cccs2)CC1 | 25.6
37 | CC(=O)Nc1ccc(S(=O)(=O)N2CCC(C(=O)NCCc3ccc(Cl)cc3)CC2)cc1 | 5.7
38 | O=C(COc1ccccc1)NC1CCCc2ccccc21 (stereo not drawn) | -19.3
39 | CCC(C)(C)n1nnnc1C(c1ccccc1)N1CCN(Cc2ccccc2)CC1 (stereo not drawn) | -32
40 | CC1(C)Cc2cccc(OCC(=O)N3CCN(S(=O)(=O)c4ccccc4F)CC3)c2O1 | -14.6
41 | COc1ccc(CC(=O)NCC2CCCN(Cc3ccc(SC)cc3)C2)cc1 (stereo not drawn) | -67.5
42 | CCOc1ccc(N2C(=O)CC(N3CCN(c4ccccc4F)CC3)C2=O)cc1 (stereo not drawn) | 6.59
43 | Cc1ccc(F)cc1NC(=O)CN1C(=O)NC2(CCCc3ccccc32)C1=O (stereo not drawn) | -1.5
44 | C=CCc1ccc(OCCCCOc2ccc(C(=O)O)cc2)c(OC)c1 | 14

Row | SMILES | hERG current change (%, negative = inhibition) at 10uM [%]
45 | Cc1ccc2nc(Nc3ccc(C)c(C)c3)c3nncn3c2c1 | 14.5
46 | Cc1cc(NC(=O)c2cc([N+](=O)[O-])cc([N+](=O)[O-])c2)n(-c2ccccc2)n1 | 7.63
47 | C=CCn1c(SCC(=O)Nc2ccc3c(c2)OCCO3)nnc1-c1ccccn1 | -28.3
48 | COc1cccc(C=NCC(C)N=Cc2cccc(OC)c2O)c1O (stereo not drawn) | 3.33
49 | CC1CCN(S(=O)(=O)c2ccc(NC(=O)C3CSC4(C)CCC(=O)N34)cc2)CC1 (stereo not drawn) | -6.34
50 | COc1ccc(NC(=O)CC(C)C)c([N+](=O)[O-])c1 | -0.754
51 | CCOc1ccnc(OCC)c1Br | 28.3
52 | O=c1n(Cc2ccc(Cl)cc2)c2sc3c(c2c2ncnn12)CCCC3 | -39.1
53 | CS(=O)(=O)CCC(C(=O)OCc1ccc(Br)cc1)N1C(=O)c2ccccc2C1=O (stereo not drawn) | -0.0845
54 | CCOC(=O)C(C)On1c(SC(C)C(=O)OCC)nc2ccccc2c1=O (stereo not drawn) | -53.5
55 | NC(=O)NC1NC(=O)NC1=O (stereo not drawn) | 11.9
56 | CC(O)c1nc2ccccc2n1CC(=O)Nc1ccc2c(c1)OCCO2 (stereo not drawn) | -4.28
57 | CN(C)CCCN(Cc1cc2cc3c(cc2[nH]c1=O)OCO3)C(=S)NCc1ccco1 | -19.2
58 | O=C(Nc1ccc(Oc2cccnc2)cc1)C1CCN(Cc2ccccc2)CC1 | -75.1
59 | COc1ccc(CNC(=O)C2CCCN(S(=O)(=O)N3CC(C)CC(C)C3)C2)c(OC)c1 (stereo not drawn) | -6.97
60 | CCOc1ccc(C(=O)NC(C(=O)NCCc2ccc(OC(F)F)cc2)C(C)C)cc1 (stereo not drawn) | -62.6
61 | COc1ccc(OC)c(/C=N/N(CCC#N)C2=NS(=O)(=O)c3ccccc32)c1 | 6.86
62 | COc1ccccc1-c1nnc2sc(-c3ccc(N(C)C)cc3)nn12 | -11
63 | Cn1c(=O)c2c(ncn2CC(=O)OCC(=O)Nc2sccc2C(N)=O)n(C)c1=O | -10.1
64 | Cc1ccc(CNC(=O)COC(=O)C2CCN(S(=O)(=O)c3cccs3)CC2)cc1 | -50.5
65 | COc1ccc(CN(C)C(=O)c2ccc(NS(=O)(=O)c3ccc(F)cc3)cc2)c(OC)c1OC | -55.6
66 | O=C(CN1C(=O)/C(=C/c2ccc(C(F)(F)F)cc2)Sc2ccccc21)NCCCN1CCOCC1 | -65.6

Row | SMILES | hERG current change (%, negative = inhibition) at 10uM [%]
67 | Cc1ccc(-n2c(C)cc(C(=O)COC(=O)C3=NNC(=O)CC3)c2C)cc1 | -42.3
68 | COC(=O)c1ccc(CN2CCCC(C(=O)Nc3cccc(-n4cccn4)c3)C2)cc1 (stereo not drawn) | -27.4
69 | O=C(NCCc1cnccn1)C1CCC(=O)N(Cc2ccc(Cl)cc2)C1 (stereo not drawn) | 2.46
70 | COc1cc2cc(CN(Cc3cccnc3)C(=O)NCc3ccccc3)c(=O)[nH]c2cc1OC | -12.6
71 | COc1ccc(CC(=O)NCc2cccs2)cc1OC | 2.71
72 | O=C(Nc1ncnc2sc3c(c12)CCC3)c1ccco1 | -4.5
73 | CCOc1cccc(=[NH+]C2CCCCC2)c2c(C)n(C)c(C)c12.[O-][Cl+3]([O-])([O-])[O-] | -70.3
74 | Cc1ccc2ncnc(NCCCCCC(=O)O)c2c1.Cl | 17.4
75 | O=C(c1cccc(-n2cccc2)c1)N1CCN(S(=O)(=O)c2ccc(F)cc2)CC1 | -34.7
76 | Cc1cc(=O)oc2cc(OCCCN3C(=O)c4ccccc4C3=O)ccc12 | 10.4
77 | O=C(NCCN1CCN(c2ccccc2)CC1)Nc1ccccc1Br | -52.1
78 | O=C(CN1CCc2ccccc2C1)Nc1ccccc1N1CCCCCC1.O=C(O)C(=O)O | -5.79
79 | Cc1cc(C(=O)NCc2cccc(Cl)c2)c2ccccc2n1 | 15.8
80 | CSCC[C@H](NC(=O)OC(C)(C)C)C(=O)N/N=C/c1cc2ccc(C)cc2nc1Cl | -7.13
81 | Cc1cccn2cc(CCNS(=O)(=O)c3ccc([N+](=O)[O-])cc3)nc12 | -22.7
82 | O=C(NCCCc1ccccc1)C1CCC(=O)N(Cc2ccc(Cl)cc2)C1 (stereo not drawn) | -61.3
83 | Cc1ccc(S(=O)(=O)N(C)CC(=O)O/N=C(\N)c2ccc([N+](=O)[O-])cc2)cc1 | -45.9
84 | CN(C)S(=O)(=O)c1ccc(Cl)c(NC(=O)CN2CCCCCC2)c1 | -24.6
85 | COC(=O)Cn1c2ccc(Cl)cc2c2nc(C)sc21 | 5.43
86 | COc1ccccc1OC(C)C(=O)N1CC(=O)Nc2ccccc21 (stereo not drawn) | 15.8
87 | CCN1CCN(c2ccc([N+](=O)[O-])cc2C=C2C(=O)NC(=O)NC2=O)CC1 | -66.3
